Each structure is given as a SMILES string. A number with no mark means an inactive call. Inconclusive results are not listed. Calls of active or inactive are those of the source. Unless noted, the call rests on the fitted dose curve; in most records, active means well fitted curve in the direction sought with a large enough effect; inconclusive means small, poorly fitted or top-dose-only effect, or another doubt; inactive means no such curve, though single readings can be large; an effect the other way counts as inactive or inconclusive.

Assay [1] addresses Cytochrome P450 1A2 (Homo sapiens) (UniProt P05177). As to the kind of experiment: p450-cyp1a2 (AID 410; calls by dose curve; further: potency means the concentration at half of the fitted maximal effect). In outline: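 20nM CYP1A2, 100uM Luciferin-ME (=Km), 100mM KPO4; cpd 10 min RT; +NADPH regen, 60 min RT; stop/detect 20 min; luminescence. Normalized to furafylline 57 uM = full inhibition.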
The target of assay [2] is Glucocorticoid receptor (Homo sapiens) (UniProt P04150). The assay can be described thus: GR-GFP Redistribution (AID 450;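 active means compounds whose dose series gives a full or clear partial fitted curve of increased nuclear translocation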; further: potency means the concentration at half of the fitted maximal effect). The settings on record: U2OS GR-GFP nuclear translocation, laser cytometry, 2 h.
Glucocorticoid receptor (Homo sapiens), sequence (P04150 whole entry, looked up): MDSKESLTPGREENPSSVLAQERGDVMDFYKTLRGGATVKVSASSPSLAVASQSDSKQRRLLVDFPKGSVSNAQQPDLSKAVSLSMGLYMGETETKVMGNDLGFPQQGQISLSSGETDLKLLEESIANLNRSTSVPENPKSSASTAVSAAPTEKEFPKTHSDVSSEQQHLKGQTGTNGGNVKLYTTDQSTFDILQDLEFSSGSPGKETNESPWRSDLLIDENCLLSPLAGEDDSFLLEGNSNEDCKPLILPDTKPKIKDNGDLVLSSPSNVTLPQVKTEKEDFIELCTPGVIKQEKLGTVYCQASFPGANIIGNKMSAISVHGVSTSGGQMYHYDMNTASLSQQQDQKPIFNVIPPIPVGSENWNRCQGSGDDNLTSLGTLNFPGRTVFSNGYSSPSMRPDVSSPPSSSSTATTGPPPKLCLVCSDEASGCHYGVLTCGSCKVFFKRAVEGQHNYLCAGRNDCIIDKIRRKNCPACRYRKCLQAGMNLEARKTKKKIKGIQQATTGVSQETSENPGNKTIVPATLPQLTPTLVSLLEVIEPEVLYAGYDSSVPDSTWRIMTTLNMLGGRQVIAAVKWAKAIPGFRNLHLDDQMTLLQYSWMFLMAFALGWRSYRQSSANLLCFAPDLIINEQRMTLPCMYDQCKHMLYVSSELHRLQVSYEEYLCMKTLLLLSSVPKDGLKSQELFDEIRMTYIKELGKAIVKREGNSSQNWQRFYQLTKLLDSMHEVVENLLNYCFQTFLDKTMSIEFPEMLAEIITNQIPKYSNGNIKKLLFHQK
The target is the same in assay [3]. The assay can be described thus: GR-EFC Redistribution (AID 451; calls by dose curve; further: potency means the concentration at half of the fitted maximal effect). To be noted: CHO-K1 GR-EFC translocation, beta-gal luminescence, 2 h. The method in brief:
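Translocation of GR-ED fusion to nuclear EA restores b-gal, read by luminescence after 1 h room-temperature detection. Engineered CHO-K1 biosensor cells, 1,000/well, exposed 2 h at 37 C to titrations up to 46 uM final.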

The target in assay [4] is Mitogen-activated protein kinase 10 (Mus musculus) (UniProt Q61831). The assay can be described thus: JNK3 AlphaScreen Assay (AID 530; active means well fitted curve in either direction with a large enough effect, not every such curve was filed as active;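 further: kinase came from lysate of stimulated human HepG2 cells; signal reports phosphorylation of biotinylated GST-cJun 1-79 at Ser73 with 10 µM ATP; series mostly up to about 57 µM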). In outline: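 Kinase buffer: 20 mM Tris-HCl pH 7.6, 10 mM MgCl2, 1 mM DTT, 0.1 mM Na3VO4, 0.01% Tween-20; ATP 10 uM. Substrate biotin-GST-cJun(1-79), enzyme from activated HepG2 lysates. Detection by Ser73 phospho-antibody AlphaScreen.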
(Alpha assays give light when donor and acceptor beads are brought close together.)

For assay [5], the target named is Ubiquitin carboxyl-terminal hydrolase 1 (Homo sapiens) (UniProt O94782). The assay can be described thus: Inhibitors of USP1/UAF1: Pilot qHTS (AID 504865). Further: nearly all actives have a fitted effect of over 35% in size. Further: potency means the concentration at half of the fitted maximal effect. In outline:
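In 50mM HEPES pH 7.8 containing 0.5mM EDTA, 1mM TCEP, 0.1 mg/ml BSA and 0.01% Tween-20, 1nM USP1/UAF1 is exposed to compound for 15 min, then Ub-Rho (150nM final) is added and fluorescence is read over time.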
(In general: Quantitative high-throughput screening tests each substance at several concentrations.)

Assay [6] concerns Zika virus NS2B-NS3 protease. The assay can be described thus: Primary screen GU AMC qHTS for Zika virus inhibitors (AID 1347154). Further: nearly all actives have a fitted effect of over 70% in size. In outline:
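Fluorogenic AMC-substrate cleavage by noncovalent NS2B-NS3 protease complex (25 nM, pH 8.0 Tris buffer with Tween 20) followed for 15 minutes at room temperature (~20% conversion). Percent inhibition from ex340/em450 signal change, fitted by 4-parameter Hill equation.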

Assay [7] concerns the target 3',5'-cyclic-AMP phosphodiesterase 4B (Homo sapiens) (UniProt Q07343). The assay can be described thus: qHTS Assay for Inhibitors of PDE-IV (AID 607; active means well fitted activation curve with a large enough effect in the main read-out, with a control signal flat, not every such curve was filed as active). In outline: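 Live HEK293 cells with a modified cyclic nucleotide-gated (CNG) channel report intracellular cAMP via membrane-potential dye fluorescence (ex 535/em 590 nm). Endogenous PDE-IV was targeted. Compounds were tested at up to 22.9 uM final; RO 20-1724 100 uM served as control.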

The target in assay [8] is Cytochrome P450 2C9 (Homo sapiens) (UniProt P11712). As to the kind of experiment: qHTS Assay for Inhibitors and Substrates of Cytochrome P450 2C9 (AID 883). Further: nearly all actives have a fitted effect of over 60% in size. Further: potency means the concentration at half of the fitted maximal effect. The method in brief:
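Turnover of Luciferin-H (100uM, KM) by 10nM human CYP2C9 was measured over 60 min at 37C with NADPH regeneration; inhibitors and some substrates reduce luminescence. Data normalized to sulphaphenazole 57uM.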

The target in assay [9] is Cytochrome P450 3A4 (Homo sapiens) (UniProt P08684). The assay can be described thus: qHTS Assay for Activators of Cytochrome P450 3A4 (AID 885). Further: nearly all actives have a fitted effect of over 65% in size. The method in brief:
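Using 20nM recombinant human CYP3A4 in potassium phosphate (200mM), substrate Luciferin-PPXE at 25uM, luminescent luciferin detection followed a 60-min RT NADPH reaction; data scaled to 57 uM ketoconazole.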

Assay [10] deals with Cytochrome P450 2C19 (Homo sapiens) (UniProt P33261). The assay can be described thus: qHTS Assay for Inhibitors and Substrates of Cytochrome P450 2C19 (AID 899). Further: nearly all actives have a fitted effect of over 60% in size. Further: potency means the concentration at half of the fitted maximal effect. In outline:
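Reactions contain 5nM enzyme, 10uM Luciferin-H EGE (KM) and 50mM KPO4; compound preincubates 10 min at 37C, NADPH regeneration starts turnover for 60 min. Luminescence after detection reagent gives activity.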

For assay [11], the target named is DNA dC->dU-editing enzyme APOBEC-3G (Homo sapiens) (UniProt Q9HC16). The assay can be described thus: qHTS for inhibitors of Vif-A3G interactions: Validation (AID 588379). The method in brief:
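Yellow fluorescence (Ex 488, Em 500-530) of Vif-coexpressing HeLa A3G-eYFP cells, scanned by Acumen cytometer, reports blocked A3G degradation. Cells plated at 700/well overnight at 37 deg C before compound addition, then a further overnight compound incubation at 37 deg C.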

Assay [12] concerns the target Guanine nucleotide-binding protein G(i) subunit alpha-1 (Homo sapiens) (UniProt P63096). The assay can be described thus: qHTS Assay for Inhibitors of RGS12 GoLoco Motif Activity (Green Fluorophore) (AID 879).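 Further: negative values mean loss of peptide binding seen as reduced polarization.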 The method in brief: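 A drop in FITC polarization marked displacement of the FITC-tagged RGS12 GoLoco peptide (10 nM) from Gαi1 (50 nM). Compounds were incubated 10 min at room temperature in Tris pH 7.5 buffer containing 150 mM NaCl, 0.1 mM GDP and 0.05% NP40; unlabeled peptide titration served as control.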

Assay [13] concerns the target Cytochrome P450 3A4 (Homo sapiens) (UniProt P08684). As to the kind of experiment: qHTS Assay for Inhibitors and Substrates of Cytochrome P450 3A4 (AID 884). Further: nearly all actives have a fitted effect of over 50% in size. In outline:
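Luminescent readout of luciferin produced by CYP3A4 (20 nM) dealkylation of Luciferin-PPXE, 25 uM (its KM). NADPH-driven reaction ran 60 min at RT after 10 min compound preincubation; data scaled to 57 uM ketoconazole as 100% inhibition.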

Assay [14] is described as follows: qHTS Assay for Identification of Small Molecule Antagonists for NFkB Signaling Pathway (AID 895; active means well fitted inhibition curve with a large enough effect in the signal ratio, with a control signal flat, not every such curve was filed as active; the % refers to the signal ratio). In outline: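 Beta-lactamase reporter read-out (460 and 530 nm emission ratio, 405 nm excitation, 2 hrs substrate loading RT) after 5 hr stimulation with 10 pM TNF alpha in compound-treated NFkB-bla ME-180 cells in low-serum medium.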
Assay [15] in a line: qHTS Assay for Identification of Small Molecule Antagonists for Thrombopoietin (TPO) Signaling Pathway (AID 918). Further: potency means the concentration at half of the fitted maximal effect; nearly all actives have a fitted effect of over 60% in size. The settings on record: TPO-dependent cell signaling reporter, antagonist mode. In outline:
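Luminescence read-out: GPIIb-promoter luciferase in Ba/F3 cells carrying human TPO receptor. Compounds added with 26 pM TPO (EC50), 24 hrs, 37 C, 5% CO2; cells deprived of IL-3 overnight beforehand. Inhibition of signal scored.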

Assay [16] concerns the target Muscarinic acetylcholine receptor M1 (Rattus norvegicus) (UniProt P08482). As to the kind of experiment: qHTS Assay for Antagonists of Acetylcholine Muscarinic M1 Receptor: Kinetic Measurement of Intracellular Calcium Response (AID 943). Further: series mostly up to about 35 µM; nearly all actives have a fitted effect of over 75% in size. In outline: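 Read-out: peak over basal Fluo-4 fluorescence, kinetic at 1 Hz for 4 min after EC80 carbachol (100 nM final). Rat M1-CHO cells, dye loaded 1 h at 37C, compound added 10 min before agonist.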

Assay [17] concerns the target Pyruvate kinase (Leishmania mexicana) (UniProt Q27686). As to the kind of experiment: qHTS Validation Assay for Inhibitors of Leishmania Mexicana Pyruvate Kinase (AID 945). In outline:
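Substrate mix (0.5 mM PEP, 0.1 mM ADP, 7 mM MgCl2, 50 mM KCl, pH 7.2 imidazole) received compound by pin tool, then 0.2 nM LmPYK E451W. After 1 h at room temperature, PKLight was added and luminescence measured.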

The target of assay [18] is Pyruvate kinase PKM (Homo sapiens) (UniProt P14618). As to the kind of experiment: qHTS Assay for Activators of Human Muscle Pyruvate Kinase (AID 954; active means well fitted curve in the direction sought with a large enough effect, not every such curve was filed as active). The method in brief:
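Screening used highly purified human pyruvate kinase M2 under submaximal activity, with PEP at its Km and ADP below Km. After an hour at room temperature, ATP was read by luciferase luminescence.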

The target in assay [19] is Alpha-galactosidase A (Homo sapiens) (UniProt P06280). The assay can be described thus: Counterscreen for Glucocerebrosidase Inhibitors: qHTS Assay for Human alpha-Galactosidase at pH 4.5 (AID 992). The method in brief:
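Each compound is preincubated briefly with 2 nM enzyme before substrate addition (80 uM); plates then sit 20 min at ambient temperature, are quenched with 1M NaOH/1M glycine, and read fluorometrically.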
On the technique in general: Counterscreens check selectivity or assay interference.

Assay [20] deals with alpha-glucosidase (Oryza sativa, rice) (UniProt Q653V4). The assay can be described thus: Counterscreen for Glucocerebrosidase Inhibitors: qHTS Assay for Rice alpha-Glucosidase at pH 5.0 (AID 997). The method in brief:
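Endpoint fluorogenic assay at pH 5.0: compounds (0.7 nM to 77 uM) titrated against 4 nM rice enzyme and 400 uM 4-MU-alpha-glucoside for 20 min at room temperature; NaOH/glycine stop, read ex 365/em 440 nm, Hill-fitted AC50.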

Assay [21] concerns the target Cytochrome P450 2D6 (Homo sapiens) (UniProt P10635). As to the kind of experiment: qHTS Assay for Inhibitors and Substrates of Cytochrome P450 2D6 (AID 891). Further: nearly all actives have a fitted effect of over 60% in size. Further: potency means the concentration at half of the fitted maximal effect. In outline:
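Luminescent read-out of luciferin formed by 5 nM human CYP2D6 demethylating 30 uM Luciferin-ME EGE (Km level) over 60 min at room temperature after NADPH regeneration addition. Data normalized to full inhibition by 1.43 uM quinidine.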

DNA dC->dU-editing enzyme APOBEC-3G (Homo sapiens), sequence (Q9HC16 whole entry, looked up): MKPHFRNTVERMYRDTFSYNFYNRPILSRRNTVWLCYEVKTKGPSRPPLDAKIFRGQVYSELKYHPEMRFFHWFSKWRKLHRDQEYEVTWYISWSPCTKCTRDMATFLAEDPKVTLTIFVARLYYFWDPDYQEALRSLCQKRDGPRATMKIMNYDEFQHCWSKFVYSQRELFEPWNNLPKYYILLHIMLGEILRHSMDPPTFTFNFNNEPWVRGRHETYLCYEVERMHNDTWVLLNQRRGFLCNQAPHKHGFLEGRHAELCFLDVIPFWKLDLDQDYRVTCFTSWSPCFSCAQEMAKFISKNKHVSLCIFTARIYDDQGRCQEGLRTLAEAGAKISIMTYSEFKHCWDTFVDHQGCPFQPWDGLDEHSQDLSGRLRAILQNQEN
Ubiquitin carboxyl-terminal hydrolase 1 (Homo sapiens), sequence (O94782 whole entry, looked up): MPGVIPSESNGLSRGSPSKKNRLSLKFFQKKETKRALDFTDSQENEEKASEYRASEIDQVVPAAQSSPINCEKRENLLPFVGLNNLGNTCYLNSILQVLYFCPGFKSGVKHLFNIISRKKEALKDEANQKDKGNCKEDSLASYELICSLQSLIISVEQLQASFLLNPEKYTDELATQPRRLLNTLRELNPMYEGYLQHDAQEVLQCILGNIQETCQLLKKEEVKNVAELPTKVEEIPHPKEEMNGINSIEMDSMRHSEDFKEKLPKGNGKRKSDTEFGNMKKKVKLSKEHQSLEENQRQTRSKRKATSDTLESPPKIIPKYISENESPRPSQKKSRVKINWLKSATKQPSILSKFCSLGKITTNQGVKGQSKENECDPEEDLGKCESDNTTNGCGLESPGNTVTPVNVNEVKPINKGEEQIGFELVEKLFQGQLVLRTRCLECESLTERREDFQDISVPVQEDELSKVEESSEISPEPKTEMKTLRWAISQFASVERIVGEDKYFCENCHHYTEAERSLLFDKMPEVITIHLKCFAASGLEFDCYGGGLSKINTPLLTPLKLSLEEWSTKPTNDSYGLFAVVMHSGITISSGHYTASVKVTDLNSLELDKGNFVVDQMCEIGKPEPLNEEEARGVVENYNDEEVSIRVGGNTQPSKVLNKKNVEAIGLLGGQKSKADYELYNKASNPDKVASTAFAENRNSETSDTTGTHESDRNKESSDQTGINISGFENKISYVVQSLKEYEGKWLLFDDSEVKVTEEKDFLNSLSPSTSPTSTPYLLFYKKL
Cytochrome P450 3A4 (Homo sapiens), sequence (P08684 whole entry, looked up): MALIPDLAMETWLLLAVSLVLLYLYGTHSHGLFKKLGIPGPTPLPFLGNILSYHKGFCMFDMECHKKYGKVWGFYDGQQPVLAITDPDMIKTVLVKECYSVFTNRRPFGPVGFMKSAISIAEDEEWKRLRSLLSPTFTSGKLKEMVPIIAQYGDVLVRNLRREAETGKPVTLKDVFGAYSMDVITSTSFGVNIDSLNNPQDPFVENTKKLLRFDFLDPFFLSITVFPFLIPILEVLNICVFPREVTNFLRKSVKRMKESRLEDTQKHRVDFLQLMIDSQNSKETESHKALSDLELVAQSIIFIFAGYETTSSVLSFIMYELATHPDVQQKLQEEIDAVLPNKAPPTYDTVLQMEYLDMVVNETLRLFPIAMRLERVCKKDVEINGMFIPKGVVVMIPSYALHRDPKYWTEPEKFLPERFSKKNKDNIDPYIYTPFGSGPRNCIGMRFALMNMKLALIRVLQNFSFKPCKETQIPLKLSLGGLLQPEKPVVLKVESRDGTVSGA
Cytochrome P450 1A2 (Homo sapiens), sequence (P05177 whole entry, looked up): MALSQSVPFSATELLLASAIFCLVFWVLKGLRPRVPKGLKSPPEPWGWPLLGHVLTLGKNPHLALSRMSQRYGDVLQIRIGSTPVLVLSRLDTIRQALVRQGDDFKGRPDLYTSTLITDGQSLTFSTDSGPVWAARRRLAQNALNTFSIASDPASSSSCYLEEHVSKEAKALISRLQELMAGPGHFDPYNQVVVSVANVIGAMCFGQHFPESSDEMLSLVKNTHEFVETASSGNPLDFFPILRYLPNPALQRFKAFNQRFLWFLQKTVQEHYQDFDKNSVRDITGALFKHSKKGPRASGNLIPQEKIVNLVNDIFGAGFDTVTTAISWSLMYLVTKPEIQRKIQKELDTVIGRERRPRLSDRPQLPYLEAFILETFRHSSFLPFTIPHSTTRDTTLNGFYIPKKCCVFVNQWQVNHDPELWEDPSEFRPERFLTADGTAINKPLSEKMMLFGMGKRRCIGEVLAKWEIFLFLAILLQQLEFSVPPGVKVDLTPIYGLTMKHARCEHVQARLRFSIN
3',5'-cyclic-AMP phosphodiesterase 4B (Homo sapiens), sequence (Q07343 whole entry, looked up): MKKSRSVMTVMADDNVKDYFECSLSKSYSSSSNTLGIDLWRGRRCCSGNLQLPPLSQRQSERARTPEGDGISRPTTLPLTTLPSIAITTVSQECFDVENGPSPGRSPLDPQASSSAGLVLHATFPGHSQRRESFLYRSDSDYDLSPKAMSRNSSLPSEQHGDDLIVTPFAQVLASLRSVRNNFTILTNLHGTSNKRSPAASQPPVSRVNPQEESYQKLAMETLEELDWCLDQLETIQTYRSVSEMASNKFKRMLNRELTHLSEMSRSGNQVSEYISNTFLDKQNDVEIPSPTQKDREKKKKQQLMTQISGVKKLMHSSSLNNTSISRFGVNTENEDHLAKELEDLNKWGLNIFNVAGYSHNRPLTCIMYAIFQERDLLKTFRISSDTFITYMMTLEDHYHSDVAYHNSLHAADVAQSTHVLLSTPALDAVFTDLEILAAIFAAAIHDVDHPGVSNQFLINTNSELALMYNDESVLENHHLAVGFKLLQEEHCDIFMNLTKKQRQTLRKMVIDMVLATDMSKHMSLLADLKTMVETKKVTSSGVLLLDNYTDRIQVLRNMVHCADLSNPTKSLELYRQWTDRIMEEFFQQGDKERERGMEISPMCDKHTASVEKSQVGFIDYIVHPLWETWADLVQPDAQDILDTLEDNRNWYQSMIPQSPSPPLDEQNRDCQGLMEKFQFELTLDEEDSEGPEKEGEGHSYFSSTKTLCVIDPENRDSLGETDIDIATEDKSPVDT
Cytochrome P450 2C9 (Homo sapiens), sequence (P11712 whole entry, looked up): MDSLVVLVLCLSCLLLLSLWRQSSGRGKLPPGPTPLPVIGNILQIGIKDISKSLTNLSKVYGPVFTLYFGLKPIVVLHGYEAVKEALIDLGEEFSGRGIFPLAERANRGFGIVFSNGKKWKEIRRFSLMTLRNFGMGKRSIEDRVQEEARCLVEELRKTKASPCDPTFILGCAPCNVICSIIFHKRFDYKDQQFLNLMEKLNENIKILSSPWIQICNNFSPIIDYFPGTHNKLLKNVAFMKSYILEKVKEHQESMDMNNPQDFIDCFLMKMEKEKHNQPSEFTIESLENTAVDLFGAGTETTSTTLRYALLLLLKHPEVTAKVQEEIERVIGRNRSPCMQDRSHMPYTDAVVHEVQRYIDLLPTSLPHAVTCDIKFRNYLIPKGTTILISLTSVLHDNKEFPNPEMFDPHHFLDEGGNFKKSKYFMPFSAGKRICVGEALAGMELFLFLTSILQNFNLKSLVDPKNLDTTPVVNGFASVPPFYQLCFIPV
Cytochrome P450 2C19 (Homo sapiens), sequence (P33261 whole entry, looked up): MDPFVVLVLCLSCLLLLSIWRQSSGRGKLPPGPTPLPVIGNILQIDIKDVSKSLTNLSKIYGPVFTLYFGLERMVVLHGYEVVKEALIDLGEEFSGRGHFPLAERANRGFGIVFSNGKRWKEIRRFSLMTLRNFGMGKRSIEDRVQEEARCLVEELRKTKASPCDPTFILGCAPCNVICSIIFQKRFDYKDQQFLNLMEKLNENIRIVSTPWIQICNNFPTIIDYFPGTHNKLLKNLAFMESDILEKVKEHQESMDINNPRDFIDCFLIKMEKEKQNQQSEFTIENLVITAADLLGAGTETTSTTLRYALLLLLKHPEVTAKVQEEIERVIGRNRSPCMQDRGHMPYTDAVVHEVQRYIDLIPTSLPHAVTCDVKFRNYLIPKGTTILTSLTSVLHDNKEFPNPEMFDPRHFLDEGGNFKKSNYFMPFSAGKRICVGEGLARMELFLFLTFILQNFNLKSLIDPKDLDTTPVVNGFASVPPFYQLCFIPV

For the molecule `c1ccc2nc(C3=NCCN3)cnc2c1`, the Potency was 0.398 µM (active) in assay [1], over 46 µM in assay [2] and over 46 µM in assay [3]. The Potency result in assay [4], in assay [5] and in [6] was “inactive” throughout.
Regarding `CN(CCc1ccc(Cl)c(Cl)c1)C[C@@H](O)COc1ccc(NS(C)(=O)=O)cc1`, the Potency in assay [1] was 15.8 µM (active); in assay [2], over 46 µM; in [3], over 46 µM; in assay [8], 2.51 µM (active); in assay [10], 2 µM (active). In addition, the Potency entry in [4], in assay [7], in assay [9], in assay [11] and in [6] was “inactive” in each case.
In the case of `CCCCCCCCCCCCC/C=C\[C@@H](O)[C@@H](N)CO`, the Potency in [1] is 15.8 µM (active); in [3], over 46 µM; in assay [15], 10 µM (active); in assay [5], 50.1 µM (active). Further, the Potency result in assay [7], in [13], in assay [14], in assay [16], in assay [17] and in [11] was “inactive” throughout. Besides, the Potency result in [6] was “inactive”. For the same molecule, the outcome in assay [12], in assay [18], in assay [19] and in assay [20] was inactive.
As to `N=C(N)SCCc1ccc(OCc2ccc([N+](=O)[O-])cc2)cc1`, the Potency is 31.6 µM (active) in assay [1], over 46 µM in [2] and over 46 µM in assay [3]. Also, the Potency result in [4], in assay [7], in assay [5], in assay [11] and in assay [6] was “inactive” in each case.
Consider `O=S(c1ccccc1)c1ccc2nnnn2n1` (stereo not drawn), for which the molecule was called active in [1]. Further, the Potency result in assay [4], in [11] and in [6] was “inactive” in each case. For the same molecule, the call in [8], in assay [13], in assay [9], in assay [21] and in [10] was inactive.
As to `CC[N+](CC)(CC)CCOc1ccc(/C=C\c2ccccc2)cc1`, the figures for the Potency in [2], in [3] and in [21] were over 46 µM, over 46 µM and 7.94 µM (active), respectively. In addition, the Potency result in assay [4], in assay [7], in [5], in [11] and in [6] was “inactive” throughout.
As for `N#C[C@H](Cc1ccc(O)cc1)c1ccc(O)cc1`, the Potency in assay [1] is 12.6 µM (active). For the same molecule, the Potency entry in assay [4], in assay [7], in assay [9], in [5], in assay [11] and in assay [6] was “inactive” in each case.

For the origin of these results see PubChem BioAssay (NCATS).
